Data as given in ChEMBL document CHEMBL3988442, “University of Dundee, Small-Polar-MMV Screening Library” (2021).
For some of these results: Measured potencies and affinities stand elsewhere.

Tests used:
Design in all cases: scale not given: direction of the effect not stated beside the values
[1] = target: Protein translocase subunit SecA (Escherichia coli (strain K12)) (UniProt P10408); experiment: Assay to Identify E. coli SecA ATPase Inhibitors; format: functional; conditions: 30 µM
[2] = target: T1, Ubiquitin-activating enzyme e1, putative (Leishmania donovani (strain BPK282A1)) (UniProt E9BSI1); experiment: Leishmania donovani Ubiquitin Activating Enzyme (LdE1); format: functional; conditions: 30 µM
T1 sequence (whole entry): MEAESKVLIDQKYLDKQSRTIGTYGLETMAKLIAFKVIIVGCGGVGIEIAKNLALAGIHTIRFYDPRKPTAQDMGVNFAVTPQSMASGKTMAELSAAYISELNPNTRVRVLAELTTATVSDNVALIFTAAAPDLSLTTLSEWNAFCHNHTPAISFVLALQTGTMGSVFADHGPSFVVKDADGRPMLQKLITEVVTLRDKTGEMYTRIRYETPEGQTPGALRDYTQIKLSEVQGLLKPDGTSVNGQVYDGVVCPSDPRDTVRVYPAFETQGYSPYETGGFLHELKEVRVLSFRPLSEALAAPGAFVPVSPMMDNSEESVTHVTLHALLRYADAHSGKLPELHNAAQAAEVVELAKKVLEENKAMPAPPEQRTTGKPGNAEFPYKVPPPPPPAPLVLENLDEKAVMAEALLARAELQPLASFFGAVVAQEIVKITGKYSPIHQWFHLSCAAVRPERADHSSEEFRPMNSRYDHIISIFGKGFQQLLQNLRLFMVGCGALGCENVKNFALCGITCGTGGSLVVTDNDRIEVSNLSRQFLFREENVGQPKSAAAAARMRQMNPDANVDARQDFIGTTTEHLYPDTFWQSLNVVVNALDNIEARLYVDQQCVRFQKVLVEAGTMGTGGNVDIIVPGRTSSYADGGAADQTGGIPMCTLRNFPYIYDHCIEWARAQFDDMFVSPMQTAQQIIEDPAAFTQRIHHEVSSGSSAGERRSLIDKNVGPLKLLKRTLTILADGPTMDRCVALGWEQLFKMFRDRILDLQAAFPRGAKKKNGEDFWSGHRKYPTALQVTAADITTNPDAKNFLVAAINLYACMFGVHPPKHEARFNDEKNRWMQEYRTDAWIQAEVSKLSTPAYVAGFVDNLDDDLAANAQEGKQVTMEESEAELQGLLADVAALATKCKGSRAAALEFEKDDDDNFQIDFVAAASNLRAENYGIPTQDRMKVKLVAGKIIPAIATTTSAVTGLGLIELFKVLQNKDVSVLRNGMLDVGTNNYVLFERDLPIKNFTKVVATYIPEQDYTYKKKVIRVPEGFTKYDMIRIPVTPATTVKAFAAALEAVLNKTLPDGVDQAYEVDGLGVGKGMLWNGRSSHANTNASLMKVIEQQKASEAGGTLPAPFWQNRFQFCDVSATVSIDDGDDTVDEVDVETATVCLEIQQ

[3] = target: AMP-activated protein kinase, AMPK (Homo sapiens) (UniProt P54646+O43741+P54619+Q9UGJ0+Q9Y478+Q13131+Q9UGI9); experiment: AMP-dependent Kinase enzyme assay. An in vitro enzyme assay that detects ADP turnover that is directly proportional to AMPK activity. This uses naive AMPK that is activated during the assay with MK-8722; format: functional; conditions: 30 µM
[4] = target: Sialic acid-binding Ig-like lectin 9 (Homo sapiens) (UniProt Q9Y336); experiment: Hs-Siglec9 ALPHAscreen SOP 20170721; conditions: 10 µM
Sequence of Sialic acid-binding Ig-like lectin 9 (Homo sapiens) (Q9Y336 whole entry): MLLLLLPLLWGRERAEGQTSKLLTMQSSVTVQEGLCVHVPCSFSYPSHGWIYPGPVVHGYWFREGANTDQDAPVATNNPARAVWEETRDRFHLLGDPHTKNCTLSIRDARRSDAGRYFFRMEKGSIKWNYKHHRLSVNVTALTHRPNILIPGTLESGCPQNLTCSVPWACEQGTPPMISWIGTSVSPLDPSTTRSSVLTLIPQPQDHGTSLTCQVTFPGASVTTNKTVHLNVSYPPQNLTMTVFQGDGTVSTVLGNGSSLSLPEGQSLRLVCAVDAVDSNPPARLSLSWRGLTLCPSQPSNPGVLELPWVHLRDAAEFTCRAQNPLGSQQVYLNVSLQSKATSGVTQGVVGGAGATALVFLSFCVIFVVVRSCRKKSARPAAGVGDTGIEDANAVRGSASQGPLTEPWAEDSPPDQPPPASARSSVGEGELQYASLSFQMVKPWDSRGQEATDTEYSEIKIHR

Trypanosoma cruzi = experiment: Trypanosoma cruzi phosphomannomutase and mannose-1-phosphate guanylyltransferase assay; format: functional; conditions: 10 µM
[5] = target: T2, Arginase-2, mitochondrial (Homo sapiens) (UniProt P78540); experiment: in vitro enzyme assay to detect the production of urea directly proportional to the activity of Arginase II; format: functional; conditions: 33.3 µM; further: in the data most compounds retested in dose-response had high values
T2 sequence (whole entry): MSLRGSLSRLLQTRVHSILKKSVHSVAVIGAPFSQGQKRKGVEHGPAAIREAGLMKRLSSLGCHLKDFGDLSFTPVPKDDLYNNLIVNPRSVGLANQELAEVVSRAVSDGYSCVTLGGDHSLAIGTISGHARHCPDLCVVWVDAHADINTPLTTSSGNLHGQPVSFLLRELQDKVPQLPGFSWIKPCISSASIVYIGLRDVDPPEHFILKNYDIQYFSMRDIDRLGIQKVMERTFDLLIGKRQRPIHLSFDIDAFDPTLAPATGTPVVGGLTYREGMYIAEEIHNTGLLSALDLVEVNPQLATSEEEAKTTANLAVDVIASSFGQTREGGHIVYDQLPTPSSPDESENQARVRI

[6] = target: T3, Proteasome subunit beta (Trypanosoma cruzi) (UniProt O96673); experiment: Trypanosoma cruzi proteasome chymotrypsin-like activity (TcProtChymo) assay.; further: in the data most compounds retested in dose-response had high values; format: functional; conditions: 9.37 µM
T3 sequence (whole entry): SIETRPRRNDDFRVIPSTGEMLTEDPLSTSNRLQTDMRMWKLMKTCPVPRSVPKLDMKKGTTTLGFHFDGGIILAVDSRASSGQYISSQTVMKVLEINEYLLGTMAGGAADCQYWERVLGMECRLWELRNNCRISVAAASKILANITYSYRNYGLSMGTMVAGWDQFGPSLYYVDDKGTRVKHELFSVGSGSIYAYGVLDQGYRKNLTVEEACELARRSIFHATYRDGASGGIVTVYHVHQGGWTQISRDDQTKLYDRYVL

Homo sapiens = organism: Homo sapiens; experiment: To identify inhibition of the IFN signalling (Jak-Stat) pathway via expression of an eGFP reporter gene under the control of an IFN-stimulated response element (ISRE) containing MxA promoter.; format: functional; conditions: 30 µM
[7] = target: T4, Tyrosyl-tRNA synthetase, putative (Trypanosoma cruzi (strain CL Brener)) (UniProt Q4DSP6); experiment: Trypanosoma cruzi tyrosyl tRNA synthetase (TcYRS) _High Tyrosine SOP; format: functional; conditions: 30 µM; further: in the data most compounds retested in dose-response had high values
T4 sequence (whole entry): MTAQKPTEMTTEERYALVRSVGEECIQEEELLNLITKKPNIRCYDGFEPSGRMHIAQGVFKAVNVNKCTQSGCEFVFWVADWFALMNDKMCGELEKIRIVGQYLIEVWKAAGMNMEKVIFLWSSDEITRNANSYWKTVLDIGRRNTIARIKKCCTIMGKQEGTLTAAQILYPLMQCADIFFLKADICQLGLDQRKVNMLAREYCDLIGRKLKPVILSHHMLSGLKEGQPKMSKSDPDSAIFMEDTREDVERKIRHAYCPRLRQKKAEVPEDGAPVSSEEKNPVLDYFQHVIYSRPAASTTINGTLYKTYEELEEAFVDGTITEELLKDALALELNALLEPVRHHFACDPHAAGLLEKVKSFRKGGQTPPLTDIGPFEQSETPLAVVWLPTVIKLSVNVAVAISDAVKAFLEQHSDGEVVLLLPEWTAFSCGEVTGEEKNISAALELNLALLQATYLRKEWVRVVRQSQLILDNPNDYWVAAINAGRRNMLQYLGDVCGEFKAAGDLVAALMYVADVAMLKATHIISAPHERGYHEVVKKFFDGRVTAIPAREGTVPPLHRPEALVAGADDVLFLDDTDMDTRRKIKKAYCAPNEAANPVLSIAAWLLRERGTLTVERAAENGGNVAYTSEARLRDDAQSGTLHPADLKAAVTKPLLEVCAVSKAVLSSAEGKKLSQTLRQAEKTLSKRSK

[8] = target: T4, Tyrosyl-tRNA synthetase, putative (Trypanosoma cruzi (strain CL Brener)); experiment: Trypanosoma cruzi tyrosyl tRNA synthetase (TcYRS) SOP; format: functional; conditions: 30 µM
[9] = target: Chromo domain-containing protein 1 (Saccharomyces cerevisiae (strain ATCC 204508 / S288c) (Baker's yeast)) (UniProt P32657); experiment: ScCHD-1 Enzyme Inhibition Assay; format: functional; conditions: 30 µM; further: in the data most compounds retested in dose-response had high values
Sequence of Chromo domain-containing protein 1 (Saccharomyces cerevisiae (strain ATCC 204508 / S288c) (Baker's yeast)) (P32657 whole entry, the tested form may be a part): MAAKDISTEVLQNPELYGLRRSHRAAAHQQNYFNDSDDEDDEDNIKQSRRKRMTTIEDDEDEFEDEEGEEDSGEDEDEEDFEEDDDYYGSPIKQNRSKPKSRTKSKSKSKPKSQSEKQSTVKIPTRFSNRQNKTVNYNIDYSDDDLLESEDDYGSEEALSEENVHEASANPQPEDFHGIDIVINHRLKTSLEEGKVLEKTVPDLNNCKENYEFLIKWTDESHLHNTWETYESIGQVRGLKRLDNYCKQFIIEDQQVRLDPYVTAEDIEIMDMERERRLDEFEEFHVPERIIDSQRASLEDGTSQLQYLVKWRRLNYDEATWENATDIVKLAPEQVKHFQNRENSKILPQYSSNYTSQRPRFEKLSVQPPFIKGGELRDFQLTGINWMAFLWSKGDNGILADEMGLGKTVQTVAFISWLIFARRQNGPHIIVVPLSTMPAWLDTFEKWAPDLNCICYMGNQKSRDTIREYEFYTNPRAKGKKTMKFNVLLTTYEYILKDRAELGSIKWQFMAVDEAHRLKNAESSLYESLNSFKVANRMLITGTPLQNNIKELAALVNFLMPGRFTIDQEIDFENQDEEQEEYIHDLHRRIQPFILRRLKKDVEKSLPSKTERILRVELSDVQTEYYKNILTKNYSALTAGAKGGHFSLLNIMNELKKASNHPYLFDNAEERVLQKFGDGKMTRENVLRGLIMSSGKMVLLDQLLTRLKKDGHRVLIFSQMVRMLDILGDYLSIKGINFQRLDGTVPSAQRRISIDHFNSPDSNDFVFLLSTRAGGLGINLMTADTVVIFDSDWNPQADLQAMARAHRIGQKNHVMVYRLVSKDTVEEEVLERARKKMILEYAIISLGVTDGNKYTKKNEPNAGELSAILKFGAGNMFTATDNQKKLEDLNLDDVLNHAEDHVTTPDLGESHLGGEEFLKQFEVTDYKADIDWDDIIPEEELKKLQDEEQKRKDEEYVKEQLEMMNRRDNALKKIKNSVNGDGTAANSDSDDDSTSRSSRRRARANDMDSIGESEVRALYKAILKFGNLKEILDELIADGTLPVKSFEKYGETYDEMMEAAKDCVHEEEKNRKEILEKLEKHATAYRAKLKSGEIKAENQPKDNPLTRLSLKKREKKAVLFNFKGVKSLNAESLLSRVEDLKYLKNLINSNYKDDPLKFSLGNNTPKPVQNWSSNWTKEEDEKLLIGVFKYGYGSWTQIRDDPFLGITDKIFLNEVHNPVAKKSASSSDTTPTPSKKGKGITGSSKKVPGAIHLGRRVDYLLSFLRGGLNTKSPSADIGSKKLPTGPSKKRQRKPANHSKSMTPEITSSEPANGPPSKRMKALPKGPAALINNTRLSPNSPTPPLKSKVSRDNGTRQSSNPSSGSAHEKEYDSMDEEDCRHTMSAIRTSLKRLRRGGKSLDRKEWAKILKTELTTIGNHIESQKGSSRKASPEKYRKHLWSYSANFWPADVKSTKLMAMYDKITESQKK

Sequence of Protein translocase subunit SecA (Escherichia coli (strain K12)) (P10408 whole entry): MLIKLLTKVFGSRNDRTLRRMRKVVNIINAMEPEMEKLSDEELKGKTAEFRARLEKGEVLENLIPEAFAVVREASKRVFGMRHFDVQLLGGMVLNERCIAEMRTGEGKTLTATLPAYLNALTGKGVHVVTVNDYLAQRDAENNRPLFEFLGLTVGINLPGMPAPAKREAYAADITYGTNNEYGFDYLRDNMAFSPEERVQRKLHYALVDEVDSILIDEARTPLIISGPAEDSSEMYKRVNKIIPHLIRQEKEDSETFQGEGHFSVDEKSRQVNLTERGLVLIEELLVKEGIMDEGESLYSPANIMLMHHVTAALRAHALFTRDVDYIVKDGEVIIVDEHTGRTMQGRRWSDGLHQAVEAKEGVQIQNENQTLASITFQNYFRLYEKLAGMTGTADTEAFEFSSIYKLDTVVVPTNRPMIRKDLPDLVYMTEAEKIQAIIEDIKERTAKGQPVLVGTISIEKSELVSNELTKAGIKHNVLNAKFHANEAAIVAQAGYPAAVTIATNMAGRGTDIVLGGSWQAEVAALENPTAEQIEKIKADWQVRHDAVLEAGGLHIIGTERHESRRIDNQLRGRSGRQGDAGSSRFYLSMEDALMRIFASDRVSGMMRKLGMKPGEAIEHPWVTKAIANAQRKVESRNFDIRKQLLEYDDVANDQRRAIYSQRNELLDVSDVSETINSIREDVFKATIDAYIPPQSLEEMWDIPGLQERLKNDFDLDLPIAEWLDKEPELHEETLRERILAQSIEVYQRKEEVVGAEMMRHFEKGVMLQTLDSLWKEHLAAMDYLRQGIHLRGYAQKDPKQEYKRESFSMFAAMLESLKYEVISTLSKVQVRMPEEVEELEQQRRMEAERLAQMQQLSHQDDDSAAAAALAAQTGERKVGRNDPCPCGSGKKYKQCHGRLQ

| SMILES | Percent Effect [1] | Percent Effect [2] | Percent Effect [3] | Percent Effect [4] | Percent Effect (Trypanosoma cruzi) | Percent Effect [5] | Percent Effect [6] | Percent Effect (Homo sapiens) | Percent Effect [7] | Percent Effect [8] | Percent Effect [9] |
| --- | --- | --- | --- | --- | --- | --- | --- | --- | --- | --- | --- |
| O=C1CC(NCc2ccncc2)CN1Cc1cccc(F)c1 (stereo unspecified) | -3.06% | -2.7% | -0.958% | 0.392% | -2.9% | -2.86% | 11.6% | -9.68% | 1.59% | 2.44% | -0.358% |
| Cc1cc2nc(SCC(=O)N3CCOCC3)n(CC(C)C)c(=O)c2[nH]1 | 2.16% | 13.2% | 2.03% | -4.31% | -4.77% | 11.8% | 18.3% | -10.6% | -1.06% | 10.4% | -2.79% |
| OCCn1cc(CN2CCN(CCOc3ccccc3F)CC2)cn1 | -9.62% | 0% | 7.1% | 3.17% | -5.48% | 2.03% | 4.49% | 11.7% | -2.97% | -8.54% | 11.3% |
| Cn1cc(CN2C[C@@H]3COC[C@]3(COc3ccc(C#N)cn3)C2)cn1 | -0.614% | 5.48% | -2.34% | 6.07% | -1.98% | 1.2% | 11.4% | 13.4% | 8.33% | 11.1% | -0.913% |
| COc1ccc2c(c1)CCN(CCC(=O)NC1CCCCC1)CC2 | -1.36% | 2.7% | -5.04% | 1.78% | 5.41% | -1.43% | 15.3% | 14.6% | 6.88% | 12.2% | -1.4% |
| O=C(NCc1ccccc1)c1nnc2ccc(N3CCOCC3)cc2n1 | -4.99% | -1.33% | 67.7% | 2.19% | -3.73% | -10.4% | 14.1% | 4.89% | 6.35% | 7.69% | -13.2% |
| Cc1ccc(N2CCCC(NCc3ccc(C)o3)C2)nn1 (stereo unspecified) | -0.735% | 6.33% | 1.51% | -2.46% | 4% | -1.5% | 28.8% | -8.15% | 5.21% | 10.1% | -15.2% |
| O=C(O)c1cc2c(nc1O)CC(c1cccc(Cl)c1)CC2=O (stereo unspecified) | -6.48% | 1.33% | 28.2% | 2.46% | -5.7% | -6.16% | 7.21% | 1.57% | 4.23% | 2.56% | -9.15% |
| Cc1ccc(CN2CCC3(C2)C(=O)N(CC(C)C)c2ccccc23)s1 (stereo unspecified) | -1.13% | -16.2% | -0.146% | 1.8% | -6.25% | 3.75% | 7.02% | 7.39% | 10.9% | 13.4% | -7.96% |
| c1cnn(CC2CN(CC3CCCC3)CCO2)c1 (stereo unspecified) | -5.26% | 3.8% | -0.822% | 1.53% | 0.308% | 0.645% | 10.6% | -2.54% | 5.21% | -15.2% | -17.2% |
| c1cncc(OCc2nnn3c2CN(Cc2ccsc2)CCC3)c1 | -3.57% | 2.67% | -0.385% | 1.61% | 7.72% | -48.2% | 6.84% | 1.38% | -3.12% | -5% | -5.39% |
